“And” between values parts separate entries of the source, which are not always exact repeats. Equal entries are not always repeated. Results filed as inconclusive are left out. Some structures have more than one record in an assay (separate samples or runs), and their calls can disagree. The source made the active and inactive calls. Unless noted, calls come from the whole dose curve; as a rule, active = well fitted curve in the direction sought with a large enough effect in the repeat runs; inconclusive = weak or mixed curves; inactive = no such curve, though single readings can be large; an effect the other way counts as inactive or inconclusive.
What was measured:
[1] = qHTS assay to identify small molecule agonists of the estrogen related receptor signaling pathway with the pleiotropic PPARgamma coactivator (PGC) (AID 1224823)
How it was run: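 Luminescence from One-Glo reagent (30 min, room temperature) was read after 18 h compound treatment at 37 C of PGC/ERR cells plated 6 h beforehand; compounds delivered in DMSO by pin tool.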

[2] = qHTS assay to identify small molecule antagonists of the estrogen related receptor (ERR) signaling pathway from Tox21 library - cell viability counter screen (AID 1224834); note: nearly all actives have a fitted effect of over 30% in size; note: potency is the fitted concentration of half-maximal effect
How it was run: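 Multiplexed viability counter screen in ERR cells: 17.5 h compound exposure at 37 C, CellTiter-Fluor added, 30 min at 37 C/5% CO2, fluorescence read.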

[3] = target: Luciferin 4-monooxygenase (Photinus pyralis) (UniProt P08659); experiment: qHTS assay to identify small molecule inhibitors of firefly luciferase (AID 1224835); note: nearly all actives have a fitted effect of over 25% in size; note: potency is the fitted concentration of half-maximal effect
How it was run: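 Inhibition of purified Photinus luciferase is measured by luminescence. Substrate levels (D-luciferin, ATP) sit at their KM values. Each compound is tested in a concentration series.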

[4] = qHTS assay to identify small molecule agonists of the constitutive androstane receptor (CAR) signaling pathway - cell viability counter screen (AID 1224836); note: nearly all actives have a fitted effect of over 45% in size; note: potency is the fitted concentration of half-maximal effect
How it was run: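 23 h treatment, 37 C, 5% CO2. Cell line: HepG2 stably expressing hCAR with a CYP2B6-2.2kb construct. Co-treatment: PK11195, 0.75 uM final. Read-out: CellTiter-Fluor fluorescence intensity.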

[5] = qHTS assay to identify small molecule antagonists of the constitutive androstane receptor (CAR) signaling pathway - cell viability counter screen (AID 1224837); note: nearly all actives have a fitted effect of over 45% in size; note: potency is the fitted concentration of half-maximal effect
How it was run: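 Read-out: CellTiter-Fluor fluorescence after 23 hr at 37 C/5% CO2. Cells: HepG2 double-stable for hCAR and CYP2B6-2.2kb. Compounds tested at 15 concentrations in the presence of CITCO, final concentration 50 nM.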

[6] = target: Nuclear receptor subfamily 1 group I member 3 (Homo sapiens) (UniProt Q14994); experiment: qHTS assay to identify small molecule antagonists of the constitutive androstane receptor (CAR) signaling pathway (AID 1224838);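 note: HepG2 cells stably expressing hCAR with CYP2B6 luciferase reporter stimulated by CITCO; nearly all actives have a fitted effect of over 40% in size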; note: potency is the fitted concentration of half-maximal effect
How it was run: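 Read-out: ONE-Glo luciferase luminescence after 30 min at room temperature. HepG2-CYP2B6-hCAR double-stable cells, compounds in 15-point titration plus 50 nM CITCO final, 24 h at 37 C/5% CO2.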

[7] = target: Nuclear receptor subfamily 1 group I member 3 (Homo sapiens) (UniProt Q14994); experiment: qHTS assay to identify small molecule agonists of the constitutive androstane receptor (CAR) signaling pathway (AID 1224839); note: nearly all actives have a fitted effect of over 15% in size; note: potency is the fitted concentration of half-maximal effect;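 for activation: HepG2 cells stably carrying human CAR and a CYP2B6 luciferase reporter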
How it was run: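 Compounds tested at 15 concentrations on HepG2 cells stably harbouring hCAR and CYP2B6-2.2kb reporter constructs, co-treated with PK11195 (0.75 uM final), 24 h at 37 C; luminescent reporter signal quantified.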

[8] = qHTS assay to identify small molecule antagonists of the estrogen related receptor signaling pathway with the pleiotropic PPARgamma coactivator (PGC) from Tox21 10K library - cell viability counter screen (AID 1224840; active = well fitted cell-killing curve with a large enough effect in the repeat runs, not every such curve was filed as active; note: nearly all actives have a fitted effect of over 40% in size)
How it was run: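 Fluorescence read-out of CellTiter-Fluor viability reagent, added after cells had been exposed to compound in DMSO for 17.5 h at 37 C; 30 min development at 37 C/5% CO2. Cells: PGC/ERR line, 2,000/well.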

[9] = qHTS assay to identify small molecule antagonists of the estrogen related receptor signaling pathway with the pleiotropic PPARgamma coactivator (PGC) from Tox21 10K library (AID 1224841; call rule not given here; note: actives are mostly falling curves and most rising ones were filed inactive; nearly all actives have a fitted effect of over 50% in size; note: potency is the fitted concentration of half-maximal effect)
How it was run: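 Luminescence read-out (One-Glo luciferase reagent, 30 min at room temperature) from PGC/ERR cells exposed to DMSO-dissolved test compounds for 18 h at 37 C; cells, 2,000 per well, had been preincubated 6 h before compound transfer.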

[10] = qHTS assay to identify small molecule agonists of the estrogen related receptor signaling pathway with the pleiotropic PPARgamma coactivator (PGC) from Tox21 10K library (AID 1224842); note: nearly all actives have a fitted effect of over 15% in size; note: potency is the fitted concentration of half-maximal effect
How it was run: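 Luminescence from One-Glo (30 min, room temperature) measured after PGC/ERR cells had 18 h at 37 C with pinned compound (23 nL in DMSO). Cells had been seeded at 2,000 per well and pre-incubated 6 h.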

[11] = target: Thyrotropin receptor (Homo sapiens) (UniProt P16473); experiment: qHTS assay to identify small molecule agonists of the thyroid stimulating hormone receptor (TSHR) signaling pathway (AID 1224843; calls by dose curve; note: nearly all actives have a fitted effect of over 45% in size; note: potency is the fitted concentration of half-maximal effect)
How it was run: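 Agonist activity read as cAMP rise via d2/cryptate HTRF competition, 1 h room-temperature detection, in HEK293 cells expressing TSHR. Fifteen-point titrations, each run in triplicate, with a 30 min room-temperature incubation beforehand.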

[12] = qHTS assay to identify small molecule agonists of the hypoxia (HIF-1) signaling pathway - cell viability counter screen (AID 1224844; calls by dose curve; note: nearly all actives have a fitted effect of over 50% in size)
How it was run: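 CellTiter-Glo luminescence read-out, 30 min RT, taken in the same wells as the beta-lactamase HRE reporter assay; HRE-bla ME-180 cells, 0.5% dialyzed FBS, 17 hr compound treatment at 37C, 5% CO2.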

[13] = qHTS assay to identify small molecule agonists of H2AX (AID 1224845; active = well fitted activation curve with a large enough effect in the signal ratio in the repeat runs, not every such curve was filed as active; the % refers to the signal ratio; note: potency is the fitted concentration of half-maximal effect)
How it was run: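 Phospho-H2AX Ser139 measured by HTRF (ex 320 nm; em 665 and 620 nm) after 24 hr antibody incubation. Compounds, 15 concentrations, 0.76% DMSO, were applied to CHO-K1 cells for 3hr at 37C before lysis.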

[14] = qHTS assay to identify small molecule agonists of the hypoxia (HIF-1) signaling pathway (AID 1224846; active = well fitted activation curve with a large enough effect in the signal ratio in the repeat runs, not every such curve was filed as active; the % refers to the signal ratio)
How it was run: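 Beta-lactamase FRET read-out (CCF4-AM substrate) from ME-180 cells carrying an HRE-driven bla reporter, after 17 hrs compound exposure at 37C/5% CO2. Cells were seeded at 2,000 per well in 0.5% dialyzed FBS medium and preincubated 5 hrs.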

[15] = qHTS assay to identify small molecule agonists of H2AX - cell viability counter screen (AID 1224847; calls by dose curve; note: nearly all actives have a fitted effect of over 30% in size; note: potency is the fitted concentration of half-maximal effect)
How it was run: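 Compounds tested at 15 concentrations were incubated 3 hr at 37C with wild-type CHO-K1 cells; cellular ATP-based luminescence (CellTiter-Glo) indicated viability.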

[16] = qHTS assay to identify small molecule antagonists of the estrogen related receptor (ERR) signaling pathway from Tox21 library (AID 1224848); note: nearly all actives have a fitted effect of over 50% in size; note: potency is the fitted concentration of half-maximal effect
How it was run: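 Luciferase luminescence (ONE-Glo, 30 min room temperature) was the read-out. Cells of the NTP-supplied ERR line, 2,000 per well, were given 6 h at 37 C before compound addition in DMSO and 18 h exposure at 37 C.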

[17] = qHTS assay to identify small molecule agonists of the estrogen related receptor (ERR) signaling pathway from Tox21 library (AID 1224849; calls by dose curve; note: nearly all actives have a fitted effect of over 15% in size); details: ERR reporter cell line, ONE-Glo luciferase, 18 h
How it was run: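 Luminescence readout (ONE-Glo, 30 min RT) after 18 h compound exposure at 37 C of NTP-supplied ERR reporter cells; cells were plated 6 h before compound addition by pin tool.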

[18] = qHTS RealTime-Glo MT Cell Viability Assay in HepG2 cells - 24 hour (AID 1224867); note: nearly all actives have a fitted effect of over 50% in size; note: potency is the fitted concentration of half-maximal effect
How it was run: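 Tox21 10K library screened in qHTS format on HepG2 cells carrying RealTime-Glo reagents. Compounds were added after a 5 h preincubation, and the luminescent signal from continuous culture was measured repeatedly during 40 h treatment.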

[19] = A CellTox Green Cytotoxicity Assay to monitor cytotoxicity in HEK293 cells - 0 hour (AID 1224869); note: nearly all actives have a fitted effect of over 50% in size
How it was run: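 Read-out: fluorescence of a cell-impermeant cyanine dye staining DNA of dead cells, proportional to cytotoxicity. HEK293, 600 cells/well with reagent, compound (23 nL DMSO) added after 5 h; reads at 0, 8, 16, 24, 32, 40 h.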

[20] = qHTS RealTime-Glo MT Cell Viability Assay in HEK293 cells - 32 hour (AID 1224868)
How it was run: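 Luminescence generated by NanoLuc from substrate produced by living HEK293 cells served as the viability signal. Each value reflects the reading at its stated time point during continuous 40 h compound exposure at 37 C.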
% is set by controls: 0 for no effect and ±100 for the full control effect.

Chain of Luciferin 4-monooxygenase (Photinus pyralis) (P08659 whole entry, looked up): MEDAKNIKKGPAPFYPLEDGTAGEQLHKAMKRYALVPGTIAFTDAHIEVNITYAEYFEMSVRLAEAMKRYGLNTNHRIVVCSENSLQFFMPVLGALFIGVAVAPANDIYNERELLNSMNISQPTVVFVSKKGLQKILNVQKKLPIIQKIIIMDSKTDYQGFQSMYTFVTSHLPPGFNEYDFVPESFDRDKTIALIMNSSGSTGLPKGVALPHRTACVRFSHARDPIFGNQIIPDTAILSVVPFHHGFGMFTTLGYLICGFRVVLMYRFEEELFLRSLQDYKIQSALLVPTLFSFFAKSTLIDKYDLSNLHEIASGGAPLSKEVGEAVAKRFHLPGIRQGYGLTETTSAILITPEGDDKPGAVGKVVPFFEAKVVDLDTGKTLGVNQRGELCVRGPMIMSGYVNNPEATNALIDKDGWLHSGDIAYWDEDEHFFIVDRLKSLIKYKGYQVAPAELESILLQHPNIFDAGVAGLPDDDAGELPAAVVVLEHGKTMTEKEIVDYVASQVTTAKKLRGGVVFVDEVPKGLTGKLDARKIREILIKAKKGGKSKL
Chain of Nuclear receptor subfamily 1 group I member 3 (Homo sapiens) (Q14994 whole entry, looked up): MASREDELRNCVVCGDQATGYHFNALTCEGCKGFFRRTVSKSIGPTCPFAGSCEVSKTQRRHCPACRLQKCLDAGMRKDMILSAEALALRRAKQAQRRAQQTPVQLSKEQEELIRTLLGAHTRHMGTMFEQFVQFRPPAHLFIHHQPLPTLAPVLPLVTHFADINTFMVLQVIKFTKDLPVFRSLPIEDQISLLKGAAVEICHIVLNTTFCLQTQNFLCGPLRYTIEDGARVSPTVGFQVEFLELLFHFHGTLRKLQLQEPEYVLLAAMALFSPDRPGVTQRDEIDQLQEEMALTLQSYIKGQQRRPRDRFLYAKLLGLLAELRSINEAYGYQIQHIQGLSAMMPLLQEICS
Chain of Thyrotropin receptor (Homo sapiens) (P16473 whole entry, looked up): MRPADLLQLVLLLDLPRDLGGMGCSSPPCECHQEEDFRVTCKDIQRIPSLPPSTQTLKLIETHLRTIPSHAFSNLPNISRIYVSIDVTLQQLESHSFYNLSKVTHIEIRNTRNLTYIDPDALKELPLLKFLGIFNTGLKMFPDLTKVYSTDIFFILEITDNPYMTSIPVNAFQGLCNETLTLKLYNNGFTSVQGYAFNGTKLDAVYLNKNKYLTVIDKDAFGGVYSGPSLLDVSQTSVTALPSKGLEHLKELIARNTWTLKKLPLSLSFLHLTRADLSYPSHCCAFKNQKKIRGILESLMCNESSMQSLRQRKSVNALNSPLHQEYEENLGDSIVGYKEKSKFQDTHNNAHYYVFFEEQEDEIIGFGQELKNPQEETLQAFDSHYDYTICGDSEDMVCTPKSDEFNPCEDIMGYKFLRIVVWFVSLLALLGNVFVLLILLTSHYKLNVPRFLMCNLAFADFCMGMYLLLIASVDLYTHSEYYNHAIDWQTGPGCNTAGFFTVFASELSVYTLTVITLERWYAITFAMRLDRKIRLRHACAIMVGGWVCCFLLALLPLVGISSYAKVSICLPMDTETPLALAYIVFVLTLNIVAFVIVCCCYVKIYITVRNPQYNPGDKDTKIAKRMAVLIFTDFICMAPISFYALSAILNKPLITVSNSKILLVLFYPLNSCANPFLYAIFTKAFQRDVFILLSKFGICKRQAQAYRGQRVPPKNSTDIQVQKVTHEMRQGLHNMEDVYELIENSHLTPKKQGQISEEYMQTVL

C=C(C)[C@H]1Cc2c(ccc3c2O[C@@H]2COc4cc(OC)c(OC)cc4[C@@H]2C3=O)O1
inactive: outcome [1] | Potency [3] | Potency [7] | Potency [8] | Potency [10] | Potency [12] | Potency [13] | outcome [14] | activity change, positive = activation ([17]; at 42.5 µM (top of the series)) -51.1% | activity change, positive = activation ([17]; at 92.4 µM (top of the series)) -64.6% and -64.1% | Potency [19]
active: Potency [2] 8.75 µM and 8.63 µM and 376 nM | Potency [4] 875 nM and 1.54 µM and 668 nM | Potency [5] 1.96 µM and 770 nM and 531 nM | Potency [6] 3.48 µM and 19.3 µM and 3.35 µM | Potency [9] 34.8 nM and 4.9 nM | Potency [11] 24.7 µM and 17.2 µM and 26.6 µM | Potency [15] 0.091 µM | Potency [16] 39.1 nM and 9.7 nM and 10.6 nM | Potency [18] 27.9 µM and 27.5 µM

Cc1cc(Cl)ccc1OCCCC(=O)O
active: Potency [3] 73.8 µM
inactive: Potency [2] | Potency [4] | Potency [5] | Potency [6] | Potency [7] | Potency [8] | Potency [11] | Potency [12] | Potency [13] | outcome [14] | Potency [15] | Potency [18] | Potency [19]

CNC(=O)Oc1cccc2c1OC(C)(C)O2
inactive: Potency [2] | Potency [3] | Potency [4] | Potency [5] | Potency [6] | Potency [7] | Potency [8] | Potency [11] | Potency [12] | Potency [13] | outcome [14] | Potency [15] | Potency [18] | Potency [20] | Potency [19]

NNC(N)=S
105 µM (active) and inactive: Potency [13]
31.8 µM (active) and inactive: Potency [9]
inactive: Potency [3] | Potency [4] | Potency [7] | Potency [8] | Potency [10] | Potency [11] | Potency [12] | outcome [14] | Potency [15] | activity change, positive = activation ([17]; at 92.4 µM (top of the series)) -76.7% and -56.6% | Potency [18] | Potency [19]
active: Potency [2] 22.5 µM | Potency [5] 63.5 µM | Potency [6] 63.5 µM | Potency [16] 16 µM and 61.1 µM

COc1ccc(C=O)cc1
inactive: Potency [2] | Potency [3] | Potency [4] | Potency [5] | Potency [6] | Potency [7] | Potency [8] | Potency [11] | Potency [12] | Potency [13] | outcome [14] | Potency [15] | Potency [18] | Potency [19]

c1ccc(N=Nc2ccccc2)cc1
inactive: Potency [2] | Potency [4] | Potency [5] | Potency [6] | Potency [7] | Potency [8] | Potency [9] | Potency [10] | Potency [11] | Potency [12] | Potency [13] | outcome [14] | Potency [15] | Potency [16] | activity change, positive = activation ([17]; at 92.4 µM (top of the series)) 2.72% and 1.53% | Potency [18] | Potency [19]
active: Potency [3] 18.2 µM and 22.4 µM

Cc1cccc(N)c1N
inactive: Potency [2] | Potency [4] | Potency [5] | Potency [6] | Potency [8] | Potency [9] | Potency [11] | Potency [12] | Potency [13] | outcome [14] | Potency [15] | Potency [16] | Potency [18] | Potency [19]
active: Potency [3] 30.6 µM | Potency [7] 59.1 µM and 54.5 µM
5.31% (inactive) and 103% (active): activity change, positive = activation ([17]; at 92.4 µM (top of the series))
inactive and 15.4 µM (active): Potency [10]

CCCCCCCCOC(=O)c1ccccc1C(=O)OCCCCCCCC
inactive and 17.2 µM (active): Potency [7]
inactive: Potency [2] | Potency [3] | Potency [4] | Potency [5] | Potency [6] | Potency [8] | Potency [11] | Potency [12] | Potency [13] | outcome [14] | Potency [15] | Potency [18] | Potency [20] | Potency [19]

Nc1cccnc1
inactive: Potency [2] | Potency [3] | Potency [4] | Potency [5] | Potency [6] | Potency [7] | Potency [8] | Potency [11] | Potency [12] | Potency [13] | outcome [14] | Potency [15] | Potency [18] | Potency [20] | Potency [19]

N#CC(Br)Br
inactive: Potency [2] | Potency [3] | Potency [4] | Potency [5] | Potency [6] | Potency [7] | Potency [8] | Potency [11] | Potency [12] | Potency [13] | outcome [14] | Potency [15] | Potency [18] | Potency [20] | Potency [19]

C=CC(=O)OCCO
inactive: Potency [2] | Potency [3] | Potency [4] | Potency [5] | Potency [6] | Potency [7] | Potency [8] | Potency [11] | Potency [12] | outcome [14] | Potency [15] | Potency [18] | Potency [20] | Potency [19]

Nn1cnnc1
inactive: Potency [2] | Potency [3] | Potency [4] | Potency [5] | Potency [6] | Potency [7] | Potency [8] | Potency [11] | Potency [12] | Potency [13] | outcome [14] | Potency [15] | Potency [18] | Potency [20] | Potency [19]

N#Cc1cc(Br)c(O)c(Br)c1
inactive: Potency [2] | Potency [3] | Potency [4] | Potency [5] | Potency [6] | Potency [7] | Potency [8] | Potency [10] | Potency [11] | Potency [12] | Potency [13] | outcome [14] | activity change, positive = activation ([17]; at 92.4 µM (top of the series)) -51.5% and -34.9% | Potency [18] | Potency [20] | Potency [19]
active: Potency [9] 54.4 µM and 41.7 µM | Potency [16] 48.5 µM and 37.1 µM

CCCCOCCOP(=O)(OCCOCCCC)OCCOCCCC
inactive: Potency [2] | Potency [3] | Potency [4] | Potency [5] | Potency [6] | Potency [7] | Potency [8] | Potency [12] | Potency [13] | outcome [14] | Potency [15] | Potency [18] | Potency [19]

From PubChem BioAssay (Tox21)
